Results as given in PubChem BioAssay (Tox21).
Records with an inconclusive call do not appear. Unmarked numbers belong to inactive results. Calls of active or inactive are those of the source. The call rests on the fitted dose curve.

Assay: qHTS assay to identify small molecule agonists of the hypoxia (HIF-1) signaling pathway - cell viability counter screen (AID 1224844); further: nearly all actives have a fitted effect of over 50% in size
Settings: HRE-bla ME-180 viability, CellTiter-Glo luminescence, 17 h; series mostly up to 76.8 µM; activity change, negative = cytotoxicity: at the top concentration
How it was run: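 Multiplexed with the HRE beta-lactamase assay, this viability read used CellTiter-Glo luminescence (30 min, RT) on HRE-bla ME-180 cells treated 17 hrs with compounds in 0.5% dialyzed FBS medium.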
On the % scale 0 is the no-effect control and ±100 the full control effect; potency means the concentration at half of the fitted maximal effect.

For `CCCC(=O)O[C@]1(C(=O)COC(=O)CC)CC[C@H]2[C@@H]3CCC4=CC(=O)CC[C@]4(C)[C@H]3[C@@H](O)C[C@@]21C`, the activity change, negative = cytotoxicity was -1.64% [at 15.8 µM].

Going from `CCCCCCCC/C=C\CCCCCCCC(=O)OC(CO)CO` to `CCCCCCOC(=O)C(C)C`, the “activity change, negative = cytotoxicity” value falls from -1.16% to -10.3%.

Going from `CN(C)C(=O)Nc1ccc(Oc2ccc(Cl)cc2)cc1` to `CCOC(=O)C(C)Oc1ccc(Oc2nc3ccc(Cl)cc3o2)cc1` (stereo unspecified), the “activity change, negative = cytotoxicity” value rises from 3.34% to 4.2%.

First: Nc1ccc(S(=O)(=O)O)c(N)c1
Second: O=C(O)c1ccc(CO)o1
The “activity change, negative = cytotoxicity” value of the first is lower: -13.5% for the first, 4.45% for the second.

First: CC(C)CCCC(=O)O
Second: CCCCOC(=O)CCS
The “activity change, negative = cytotoxicity” value of the first is lower: -0.764% for the first, 0.732% for the second.

Compared with `CCn1nc(C)c2c1C(=O)NCC(c1ccc(O)cc1)=N2`, `CCCOc1ccc(S(=O)(=O)N2CCN(CC)CC2)cc1-c1nc2c(CC)n(Cc3ccccn3)nc2c(=O)[nH]1` is lower in “activity change, negative = cytotoxicity” value: 8.38% for the first, -24% for the second.

Going from `NC(=O)N(O)[C@@H]1COc2cc(OCc3ccccc3)ccc21` to `CSc1ccc(Oc2ccc(S(N)(=O)=O)cc2CN(C)C)cc1C`, the “activity change, negative = cytotoxicity” value rises from -23.5% to -5.58%.

First: O=c1[nH]c2ccc(S(=O)CCN3CCC(Cc4ccc(F)cc4)CC3)cc2o1 (stereo unspecified)
Second: CC(C)(C)CC(C)(C)c1ccc(OCCO)cc1
The “activity change, negative = cytotoxicity” value of the first is lower: -1.2% for the first, 2.92% for the second.

Going from `CCCCC(CC)COC(=O)COc1ccc(Cl)cc1C` (stereo unspecified) to `CCOC(=O)OCC`, the “activity change, negative = cytotoxicity” value rises from 8.38% to 9.21%.

For `O=S1OCCO1`, the “activity change, negative = cytotoxicity” value was 3.98%.

First: Nc1nc(Cl)nc2c1ncn2[C@@H]1O[C@H](CO)[C@@H](O)[C@@H]1F
Second: CO/N=C1\CN(c2nc3c(cc2F)c(=O)c(C(=O)O)cn3C2CC2)CC1CN (stereo unspecified)
The “activity change, negative = cytotoxicity” value of the first is higher: 15.5% [at 35.3 µM] for the first, -2.15% [at 35.3 µM] for the second.

First: OC(CCCN1CCCCC1)(c1ccccc1)c1ccccc1
Second: C[N+]1(C)CCC(=C(c2ccccc2)c2ccccc2)CC1
The “activity change, negative = cytotoxicity” value of the first is lower: 4.83% [at 35.3 µM] for the first, 7.35% [at 35.3 µM] for the second.

Going from `CC(=O)[C@H]1CC[C@H]2[C@@H]3C=CC4=CC(=O)CC[C@@]4(C)[C@@H]3CC[C@]12C` to `CC(=O)OCC(=O)[C@H]1CC[C@H]2[C@@H]3CCC4=CC(=O)CC[C@]4(C)[C@H]3CC[C@]12C`, the “activity change, negative = cytotoxicity” value falls from 2.38% [at 35.3 µM] to -1.78% [at 35.3 µM].

Going from `CCN(Cc1cccc(S(=O)(=O)O)c1)c1ccc(C(=C2C=CC(=[N+](CC)Cc3cccc(S(=O)(=O)[O-])c3)C=C2)c2ccccc2)cc1` to `O=C(CCC1CCN(Cc2ccccc2)CC1)c1ccc2c(c1)NCCCC2`, the “activity change, negative = cytotoxicity” value falls from -6.14% [at 35.3 µM] to -6.47% [at 35.3 µM].

Going from `CCOC(=O)N1CCC(n2c(=O)[nH]c3cc(Cl)ccc32)CC1` to `CN1Cc2cc(C(=O)N3CCC(C4CCNCC4)CC3)ccc2N[C@@H](CC(=O)O)C1=O`, the “activity change, negative = cytotoxicity” value falls from 13.3% [at 35.3 µM] to 9.65% [at 35.3 µM].

Going from `CCCOC(=O)c1ccc(N)cc1` to `CCC(C(=O)OCCN(CC)CC)c1ccccc1` (stereo unspecified), the “activity change, negative = cytotoxicity” value falls from 1% [at 35.3 µM] to 0.0243% [at 35.3 µM].

Compared with `O=C(CCCCCCCCC#CI)Oc1ccccc1`, `COc1ccc([C@@H]2Sc3ccccc3NC(=O)[C@@H]2O)cc1` is higher in “activity change, negative = cytotoxicity” value: 3.87% [at 35.3 µM] for the first, 12% [at 35.3 µM] for the second.

First: Cc1ccccc1N1C(=O)c2cc(S(N)(=O)=O)c(Cl)cc2NC1C (stereo unspecified)
Second: CC1(C)O[C@@H]2C[C@H]3[C@@H]4CCC5=CC(=O)C=C[C@]5(C)[C@H]4[C@@H](O)C[C@]3(C)[C@]2(C(=O)CO)O1
The “activity change, negative = cytotoxicity” value of the first is higher: 4.1% [at 35.3 µM] for the first, -22.6% [at 35.3 µM] for the second.

For `C/C(=N/NC(=O)c1ccncc1)C(=O)O`, the “activity change, negative = cytotoxicity” value was 5.36% [at 35.3 µM].

For `CNC(=S)NC`, the Potency was 11 µM (active).
